Screen size: about 310,000 compounds; about 14,000 (4.5%) showed an effect of 50% or more. Effects have a minus sign here. Shown is part of a subset that was picked to be rich in strong results.
The compounds below were run against human ether-à-go-go-related gene (hERG) potassium channel (human, UniProt Q12809) (assay: primary screen, population patch clamp on CHO cells stably expressing hERG; higher = less effect of the substance).
Sequence of human ether-à-go-go-related gene (hERG) potassium channel (Q12809 whole entry, looked up): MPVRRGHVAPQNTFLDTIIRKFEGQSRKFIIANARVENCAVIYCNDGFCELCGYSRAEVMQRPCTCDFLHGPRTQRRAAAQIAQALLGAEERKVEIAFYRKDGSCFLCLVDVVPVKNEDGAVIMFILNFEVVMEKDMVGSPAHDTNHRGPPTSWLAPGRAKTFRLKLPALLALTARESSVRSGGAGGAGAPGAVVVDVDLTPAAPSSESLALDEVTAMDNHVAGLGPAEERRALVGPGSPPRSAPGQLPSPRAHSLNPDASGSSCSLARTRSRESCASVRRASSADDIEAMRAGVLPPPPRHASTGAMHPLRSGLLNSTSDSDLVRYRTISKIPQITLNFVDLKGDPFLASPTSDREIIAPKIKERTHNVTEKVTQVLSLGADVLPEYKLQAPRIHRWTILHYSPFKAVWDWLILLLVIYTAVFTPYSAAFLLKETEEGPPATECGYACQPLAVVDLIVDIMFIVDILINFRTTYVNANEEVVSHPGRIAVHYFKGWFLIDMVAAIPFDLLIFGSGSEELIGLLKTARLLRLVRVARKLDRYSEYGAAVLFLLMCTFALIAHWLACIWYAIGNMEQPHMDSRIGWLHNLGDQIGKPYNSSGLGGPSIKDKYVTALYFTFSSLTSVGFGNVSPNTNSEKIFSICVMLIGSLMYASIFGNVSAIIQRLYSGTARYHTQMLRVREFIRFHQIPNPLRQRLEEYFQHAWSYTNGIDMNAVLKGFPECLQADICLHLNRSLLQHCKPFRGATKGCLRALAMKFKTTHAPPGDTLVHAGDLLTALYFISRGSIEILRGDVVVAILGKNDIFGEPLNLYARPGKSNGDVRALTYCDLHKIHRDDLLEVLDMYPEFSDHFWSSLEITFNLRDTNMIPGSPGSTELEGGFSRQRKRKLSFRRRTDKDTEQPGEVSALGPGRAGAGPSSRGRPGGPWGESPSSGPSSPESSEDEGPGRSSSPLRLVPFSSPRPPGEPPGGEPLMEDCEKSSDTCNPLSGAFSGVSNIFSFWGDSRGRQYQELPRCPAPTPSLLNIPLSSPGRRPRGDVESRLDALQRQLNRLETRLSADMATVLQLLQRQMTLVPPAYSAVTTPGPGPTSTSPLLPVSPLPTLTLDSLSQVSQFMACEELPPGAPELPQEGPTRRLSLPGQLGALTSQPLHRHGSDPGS
With `C[C@@H]1C(=O)O[C@H]2[C@H]1CC[C@@]1(C)C(=O)C=C[C@@](C)(O)[C@H]21` the “hERG current change (%, negative = inhibition) at 10uM” value was 15.6%.
In the case of `O=C(N1CCCCCC1)N1CCN(S(=O)(=O)c2ccccc2)CC1`, the “hERG current change (%, negative = inhibition) at 10uM” value is reported as -11.9%.
`NS(=O)(=O)c1ccc(NCCCn2ccnc2)c([N+](=O)[O-])c1` was tested, and the “hERG current change (%, negative = inhibition) at 10uM” value was 8.43%.
In the case of `CCOC(=O)C1CCCN(CCC(=O)Nc2ccc(C)c(C)c2)C1.Cl` (centres unmarked), the “hERG current change (%, negative = inhibition) at 10uM” value is reported as -44.8%.
`Cc1cc(C)nc(NS(=O)(=O)c2ccc(N/C=C/C(=O)c3ccc(Cl)c(Cl)c3)cc2)n1` was tested, and the “hERG current change (%, negative = inhibition) at 10uM” value was 25.6%.
For `CCCCOC(=O)Cn1c(=N)n(CCN2CCOCC2)c2ccccc21.Cl`, the “hERG current change (%, negative = inhibition) at 10uM” value was -36.3%.
In the case of `CC1CCCC(C)N1CCCNC(=O)c1cc2c(s1)-c1ccccc1OC2` (centres unmarked), the “hERG current change (%, negative = inhibition) at 10uM” value is reported as -69.9%.
For `COc1cc(OC)c2c(-c3ccccc3)cc(=O)oc2c1C(CCN1CCCCC1)c1ccc2c(c1)OCO2` (centres unmarked), the “hERG current change (%, negative = inhibition) at 10uM” value was -53.2%.
In the case of `O=c1ccc2cc(S(=O)(=O)N3CCN(c4cc(Cl)ccc4Cl)CC3)ccc2o1`, the “hERG current change (%, negative = inhibition) at 10uM” value is reported as -20.7%.
In the case of `Cn1c(=O)c2c(ncn2CC(=O)N2CCN(c3ccc([N+](=O)[O-])cc3)CC2)n(C)c1=O`, the “hERG current change (%, negative = inhibition) at 10uM” value is reported as -72%.
For `CC(=O)N1CCN(C(=O)c2cc3ccccc3o2)CC1`, the “hERG current change (%, negative = inhibition) at 10uM” value was 20.1%.
For `O=C(NCc1cccs1)C(=O)NCC1OCCCN1S(=O)(=O)c1cccs1` (centres unmarked), the “hERG current change (%, negative = inhibition) at 10uM” value was -15.3%.
With `Cc1cc(C)n(S(=O)(=O)c2cccc([N+](=O)[O-])c2)n1` the “hERG current change (%, negative = inhibition) at 10uM” value was 3.73%.
In the case of `COc1ccc(CN2CCCN(S(=O)(=O)c3ccc(Br)cc3)CC2)cc1`, the “hERG current change (%, negative = inhibition) at 10uM” value is reported as -74.4%.
With `Cc1ccc(S(=O)(=O)N(C)CC(=O)O/N=C(\N)c2cccc([N+](=O)[O-])c2)cc1` the “hERG current change (%, negative = inhibition) at 10uM” value was -66.8%.
`CN(C(=O)CSc1nnc(-c2ccco2)n1Cc1ccccc1)C1CCS(=O)(=O)C1` (centres unmarked) was tested, and the “hERG current change (%, negative = inhibition) at 10uM” value was -6.24%.
For `COc1ccc(NC(=O)/C=C/c2ccc(OC(F)F)cc2)cn1`, the “hERG current change (%, negative = inhibition) at 10uM” value was -24.7%.
In the case of `COc1cc(NC(=O)Cn2cnc3c(nc4n3CCCCC4)c2=O)cc(OC)c1OC`, the “hERG current change (%, negative = inhibition) at 10uM” value is reported as 22.8%.
With `COC(=O)c1cc(Nc2cc(C)c3ccc(O)cc3n2)cc(C(=O)OC)c1` the “hERG current change (%, negative = inhibition) at 10uM” value was 6.58%.
`COc1ccc(C(=O)NC(=S)NNC(=O)COc2ccccc2)cc1` was tested, and the “hERG current change (%, negative = inhibition) at 10uM” value was -2.47%.
With `Cc1cc([N+](=O)[O-])cc(C)c1OCC(=O)N/N=C/c1ccc(OC(=O)c2ccccc2Br)cc1` the “hERG current change (%, negative = inhibition) at 10uM” value was 4.23%.
For `Cc1ccccc1-c1nnc(CN2CCC(C)CC2)o1.Cl`, the “hERG current change (%, negative = inhibition) at 10uM” value was -6.6%.
In the case of `O=C(COC(=O)c1ccc(O)cc1O)Nc1cc(-c2ccccc2)nn1-c1ccccc1`, the “hERG current change (%, negative = inhibition) at 10uM” value is reported as -9.42%.
For `Nc1[nH]nc2c1NN(c1ccc(Cl)cc1Cl)N2`, the “hERG current change (%, negative = inhibition) at 10uM” value was 12.4%.
With `CC1(C(=O)N2CCN(c3ccccc3)CC2)CC1(Cl)Cl` (centres unmarked) the “hERG current change (%, negative = inhibition) at 10uM” value was 6.47%.
For `N#Cc1ccccc1Sc1ccccc1C(=O)NCC(c1ccco1)N1CCCC1` (centres unmarked), the “hERG current change (%, negative = inhibition) at 10uM” value was -27.9%.

From PMC4336329 (PLoS ONE, 2015)
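Also: peak tail current of the secondary pulse compared with the same well before compound.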
